Assay outcomes deposited in PubChem by National Center for Advancing Translational Sciences (NCATS).
IMPase cell inh – membrane-permeable compound that blocks inositol monophosphatase; P97697; CHO-M1 cells, IP1 accumulation, HTRF TR-FRET ratio; inhibition (IP1 accumulation), % at 46.1 µM; 120,000 tested, under 10 active; AID 901; active = well fitted curve in the direction sought with a large enough effect in the signal ratio, not every such curve was filed as active; inconclusive = small, poorly fitted or top-dose-only effect, or a change in a side signal; inactive = no such curve, though single readings can be large or run the other way; the % refers to the signal ratio;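 also: cells stimulated with carbachol in lithium chloride buffer; higher means more IMPase inhibition seen as more IP1 and lower FRET ratio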
Target sequence (P97697 whole entry, looked up): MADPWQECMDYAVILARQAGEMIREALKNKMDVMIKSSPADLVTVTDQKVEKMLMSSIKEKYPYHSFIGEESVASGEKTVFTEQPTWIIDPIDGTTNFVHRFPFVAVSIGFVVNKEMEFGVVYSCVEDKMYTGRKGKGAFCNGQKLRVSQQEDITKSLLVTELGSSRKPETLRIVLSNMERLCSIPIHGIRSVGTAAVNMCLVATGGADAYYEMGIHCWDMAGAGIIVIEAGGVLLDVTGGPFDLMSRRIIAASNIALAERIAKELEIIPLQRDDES
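Elevated IP1 in lysates lowers TR-FRET signal (665/620 ratio and 620 channel reported). Cells were CHO-M1, given carbachol (50 uM as added) plus 50mM LiCl, pH 7.4, 30 min, 37C; compounds titrated up to 46 uM; AC50 by Hill equation.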
NPSR antagonist – blocks cAMP signaling of the human neuropeptide S receptor. AID 1461. Q6W5P4. CHO-NPSR cells, cAMP TR-FRET, antagonist mode. 220,000 tested, 1% active. Potency, µM (top dose mostly 38.3 µM), usual class: inhibitors; also: nearly all actives have a fitted effect of over 50% in size
Target sequence (Q6W5P4 whole entry, looked up): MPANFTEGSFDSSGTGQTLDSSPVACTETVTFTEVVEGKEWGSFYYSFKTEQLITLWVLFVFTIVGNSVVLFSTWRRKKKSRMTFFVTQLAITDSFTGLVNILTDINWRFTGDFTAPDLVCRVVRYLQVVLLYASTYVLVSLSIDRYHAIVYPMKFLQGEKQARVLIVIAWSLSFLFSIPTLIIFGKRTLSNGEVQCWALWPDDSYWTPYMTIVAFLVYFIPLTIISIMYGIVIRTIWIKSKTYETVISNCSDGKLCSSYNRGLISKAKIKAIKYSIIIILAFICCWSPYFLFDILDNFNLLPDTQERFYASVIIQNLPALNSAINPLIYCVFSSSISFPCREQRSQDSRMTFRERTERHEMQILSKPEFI
ALOX12 inhib – inhibitors of human 12-lipoxygenase (ALOX12) | P18054 | purified 12-hLO, xylenol orange hydroperoxide absorbance | Potency, µM (highest dose often 57.1 µM), usual class: inhibitors | 150,000 tested, 0.12% active | AID 1452; also: nearly all actives have a fitted effect of over 55% in size
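Lipoxygenase turnover measured by absorbance at 573 and 405 nm after Fe-XO development. Human 12hLO 150 nM, arachidonate 40 uM, pH 7.0 Hepes buffer with detergent; 15 min compound preincubation, 30 min reaction.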
PNC assembly inh – perinucleolar compartment assembly inhibition; PC3M PTB-GFP, PNC prevalence imaging, 16 h; hits give low values; activity change (PNC), negative = inhibition, % at 10 µM; 140,000 tested, 3.1% active;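 active = readout at or below -70, meaning at least 70% loss of cells showing the perinucleolar compartment, a nuclear body marking cancer cells; inconclusive = readout between -30 and a set limit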
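PC3M cells stably expressing PTB-GFP, 750–1000 cells/well, treated 16 h at 37 °C with compound (23 nl of library stock), in duplicate. After paraformaldehyde fixation and Hoechst stain, imaged at 20x; PNC prevalence scored by image analysis.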
HTT cytoprotect – cytoprotection in Huntington HTT-Q103 PC12 cell model | 230,000 tested, 0.14% active | PC12 HTT-Q103 induced, cytoprotection, ATP luminescence, 40 h | AID 1471 | Potency, µM (doses to about 56.4 µM), usual class: activators; also: nearly all actives have a fitted effect of over 45% in size
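Stable PC12 Q103-GFP cells in serum-supplemented, phenol red-free DMEM; induction by tebufenozide at 100 nM final; compound dose series; cell viability quantified luminescently from ATP.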
HttQ103 aggreg – mutant huntingtin aggregation inhibition; PC12 HttQ103-GFP aggregates, Acumen cytometry, 40 h; Potency, µM (doses to about 46.1 µM), actives largely listed as inhibitors; 220,000 tested, 1.1% active; also: nearly all actives have a fitted effect of over 60% in size
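Huntingtin Q103 exon 1–GFP aggregates in induced PC12 cells (100 nM tebufenozide) were quantified by cytometry from lysates, with compounds dosed in titration.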
Hits are given with their value; n = inactive; u = inconclusive; x = no result shown; [ ] = remark or other dose. Compounds with a hit are over-represented: about 3.3% of the library has one in this group of screens. Unless noted, calls follow the shape of the dose curve; as a rule, active = well fitted curve in the direction sought with a large enough effect; inconclusive = small, poorly fitted or top-dose-only effect, or another doubt; inactive = no such curve, though single readings can be large; an effect the other way counts as inactive or inconclusive.

SMILES	IMPase cell inh	NPSR antagonist	ALOX12 inhib	PNC assembly inh	HTT cytoprotect	HttQ103 aggreg
O=[N+]([O-])c1ccc(/C=[N+](\[O-])CCO)o1	x	n	x	x	n[10 µM]	n[9.22 µM]
O=Cc1s/c(=N\S(=O)(=O)c2ccccc2)n(CCCCl)c1Cl	x	10µM	x	x	n	5µM
CC1=C(C(=O)OC(C)C)C(c2coc3ccccc3c2=O)C2=C(CCCC2=O)N1 (stereo not drawn)	n	n	n	-81	n[10 µM]	n
CCCCC(=NCCc1c(C)[nH]c2ccccc12)C1=C(O)CC(c2ccccc2)CC1=O (stereo not drawn)	x	7.9µM	x	x	n	n
Cc1ccc(N(NC(=O)C(O)(c2ccccc2)c2ccccc2)C(=O)CCl)cc1	x	2.51µM	n	n	n[10 µM]	5.01µM
CCCc1c(C)c2cccc(C)c2[nH]c1=O	n	n[7.67 µM]	n	n	n	n
COC(=O)c1cccc(NC(=O)c2cccnc2)c1	n	n	n	n	n	n
CC1CCC(C(=O)NNC(=O)c2cc(-c3ccco3)[nH]n2)CC1 (stereo not drawn)	x	n	x	x	u	n
Cc1ccc(S(=O)(=O)Cc2ccc(C(=O)NCc3ccc4c(c3)OCO4)o2)cc1	n	n	n	-107	n[10 µM]	u
COC(=O)C1Cc2c([nH]c3ccccc23)C(C)N1 (stereo not drawn)	n	n	n	-91	n[10 µM]	u
O=C(Nc1nnc(-c2ccc3c(c2)CCCC3)o1)c1ccccc1Cl	n	n	n	n	n	11µM
COCCN(CCOC)S(=O)(=O)c1ccc(C(=O)Nc2sc3c(c2C(N)=O)CCCCC3)cc1	n	n	n	-119.3	n[10 µM]	n
COC(=O)CNC(=O)C(C)NC(=O)OCc1ccccc1 (stereo not drawn)	n	n	n	-127	n	n
CC[n+]1c(/C=C/c2ccc(N(C)C)cc2)ccc2ccccc21	x	5µM	n	u	x	u
COC(=O)c1c(NC(=O)c2ccccc2N(C)S(=O)(=O)c2ccccc2)sc2c1CCCC2	n	n	n	-107.8	n[10 µM]	n
CCCC(=NCCc1c(C)[nH]c2ccccc12)C1=C(O)CC(c2ccccc2)CC1=O (stereo not drawn)	x	n	n	u	n[10 µM]	n
CC(C)OC(=O)c1cccc(-c2ccc(C=O)o2)c1	x	n	n	-108	x	n
COc1cccc(Nc2ncc3nc(C)c(=O)n(C4CC4)c3n2)c1	x	x	x	x	n	x
COc1ccc(NC(=S)N/N=C/c2cccn2Cc2ccc(F)cc2)cc1	x	n	x	x	n	n
Cn1c(=O)c2c(nc(NCCCCO)n2Cc2ccccc2Cl)n(C)c1=O	n	x	x	x	x	x
COc1ccc(-c2oc3ncn4nc(-c5ccc(Cl)cc5)nc4c3c2-c2ccc(OC)cc2)cc1	n	x	x	x	x	x
Cc1nc([N+](=O)[O-])cn1CC(O)c1ccc(F)cc1 (stereo not drawn)	x	n	x	x	n[10 µM]	n[9.22 µM]
CCOc1ccc(NCC(=O)N/N=C/C=C/c2ccccc2)cc1	n	n	n	n	n[10 µM]	n
C[C@H](CCC(=O)NCC(=O)O)C1CC[C@H]2C3CC[C@@H]4C[C@H](O)CC[C@]4(C)C3C[C@H](O)[C@]12C (stereo partly drawn)	x	x	x	x	n	x
CCOC(=O)N1CCN(C(=O)C2CCN(CC3CCCCC3)CC2)CC1	x	n	n	-113.8	x	n
SMILES	IMPase cell inh	NPSR antagonist	ALOX12 inhib	PNC assembly inh	HTT cytoprotect	HttQ103 aggreg
CON(C)C(=O)c1nnc2c3ccccc3n(S(=O)(=O)c3ccc(C)cc3)c2n1	x	x	x	x	n[10 µM]	x
Cc1ncc(CO)c(/C=N/NC(=O)c2ccc(Br)cc2)c1O	x	n	n	n	n[10 µM]	11µM
COc1ccc(C(=O)c2oc3ccccc3c2NC(=O)COc2ccccc2)cc1	n	x	x	x	x	x
Cc1nn(Cc2c(Cl)cccc2Cl)c(C)c1NC(=O)c1cc(C(C)C)on1	n	n	n	-102	n	u
CCOc1ccc(C(=O)Nc2nc3ccccc3[nH]2)cc1OCC	x	n	x	x	n[10 µM]	12.6µM
CCN1CCN(C(=O)c2cc(-c3cccnc3)nc3ccc(Br)cc23)CC1	n	n	n	-106.8	n	n
COCc1cc([C@@H]2C[C@H]3CN(c4ccccc4)C(=O)[C@]34CCCN24)ccc1OC	x	n	x	x	n	32µM
Fc1ccc(CNCc2ccccc2C(F)(F)F)cc1	x	n	n	-114	x	n
COC(=O)[C@@]1(Cc2ccc(F)cc2)[C@@H]2C(=CC(=O)[C@H]2CC(=O)C(=O)N2CCCC2)CN1C(=O)c1ccccc1	x	x	n	x	n	x
CC(C)=CCC/C(C)=C/CO/N=C1/C[C@@H](O)[C@@H](O)[C@@H]2[C@@H]3C(=O)N(C(C)(C)C)C(=O)[C@H]3CC[C@@H]12	x	x	x	x	n[10 µM]	x
COc1ccc(S(=O)(=O)NCC(c2cccnc2)N2CCN(C)CC2)cc1C (stereo not drawn)	n	n	n	n	n[10 µM]	n
Cc1ccc(-c2csc(NC(=O)C3CC(=O)N(Cc4ccco4)C3)n2)cc1 (stereo not drawn)	x	n	x	x	n[10 µM]	n
S=C(S)NCCN1CCNCC1	x	x	n[11.4 µM]	x	n[10 µM]	x
CC(C)CCCC(C)C1CCC2C3CC[C@H]4CC(=O)CC[C@@]4(C)C3CC[C@@]12C (stereo partly drawn)	x	x	n	x	x	x
CC(=O)Nc1cc(C(=O)NCc2ccco2)ccc1Sc1ccc(Cl)cc1	x	n	n	-103	n[10 µM]	n
COc1ccccc1CN1CCC2(CCNCC2)CC1	x	x	n	x	n	x
CCN(CC)c1nc2n(c(=O)n1)CCN2CC	n	n	n	n	n	n
CC(=O)N1CCC2(CC1)CCN(c1ncccn1)CC2	x	x	n	x	n	x
COC(=O)CCC(=O)OC1(C)C(=O)C=C2C=C(c3ccc(C#N)cc3)OC=C2C1=O (stereo not drawn)	x	x	n	x	n	x
O=C(O)/C=C\C(=O)Nc1ccc2c(c1)C(=O)c1cc(F)ccc1-2	x	x	n[11.4 µM]	x	n[10 µM]	x
Cn1nc(-c2ccc(Cl)cc2)c2cc(C(=O)NCCCN3CCCC3)sc21	n	10µM	n	n	n	n
COC(=O)c1c[nH]n2c(=O)c(Cl)c(C)nc12	x	n	n	-113	x	n
CC(C)[C@H](Nc1ccc(C(F)(F)F)cc1[N+](=O)[O-])C(=O)O	x	n	x	x	n[10 µM]	n[9.22 µM]
CCOc1ccc(Nc2ncnc3ccc([N+](=O)[O-])cc23)cc1	x	n	x	x	n[10 µM]	7.9µM
CCc1[nH]nc2c1C(C(C)C)C(C#N)=C(N)O2 (stereo not drawn)	n	n	n	u	n[10 µM]	11.2µM
SMILES	IMPase cell inh	NPSR antagonist	ALOX12 inhib	PNC assembly inh	HTT cytoprotect	HttQ103 aggreg
O=C1c2ccc3c4c(ccc(c24)C(=O)N1CCCCO)C(=O)N(CCCCO)C3=O	x	n	x	x	n	5.01µM
O=C(c1cn(-c2ccccc2)nc1-c1cccs1)N1CCN(c2ccc(F)cc2)CC1	n	n	n	-109	n	n
CCc1c(C)nc2ncnn2c1NCCc1ccccc1	n	n	n	n	n	10µM
c1nnc(NC2=NCCC2)s1	n	n	n	-111.1	n	n
O=C(O)COCC(=O)NCc1csc2ccccc12	x	n	x	x	n[10 µM]	n[9.22 µM]
CCN(CC)CCCNC(=O)c1ccc(Cc2nc3ccccc3[nH]2)cc1	x	x	n	x	x	x
